# Source: PubChem BioAssay (National Center for Advancing Translational Sciences (NCATS))
# Rows were chosen to be rich in hits. Some 1.4% of all compounds tested hit in one or more screens of this group.
# PKM2 act = increases activity of human pyruvate kinase M2 | P14618 | purified PKM2, Kinase-Glo ATP luminescence, activation; response scale: 0% is enzyme alone, no compound | Potency, µM (series often up to 57.5 µM), for inactives: at the highest dose activation, usual class: activators | hit rate 0.34% among 260,000 | AID 1631; also: potency is read from the fitted curve at half-maximal effect; nearly all actives have a fitted effect of over 55% in size
#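 Purified hPK-M2 (>95%) run at intermediate activity with 0.1 mM ADP and 0.5 mM PEP in 50 mM imidazole pH 7.2, KCl, MgCl2; 1 h room temperature. ATP formed read by Kinase-Glo luminescence; normalized to uninhibited and no-enzyme controls.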
# LDHA inh = LDHA (human) enzyme inhibition | activity change, % (values are at about 110 or 230 µM) | P00338 | purified LDHA, NADH/diaphorase-resazurin fluorescence; stronger effect = lower value | hit rate 0.15% among 480,000 | AID 1347041; in the data active = activity change below about -30%; inconclusive = mostly about -25% to -30%;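 also: plate controls were DMSO wells for no effect and wells without enzyme for full effect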
#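 Enzyme activity of human lactate dehydrogenase 5 (2 nM; 0.06 mM NADH, 0.2 mM pyruvate, 5 min, RT) is measured via a resazurin/diaphorase fluorescence readout of residual NADH.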
# rTrxR1 inhibitor = inhibitors of rat thioredoxin reductase 1 | O89049 | recombinant rTrxR1, NADPH fluorescence consumption, selenite substrate | Potency, µM (highest dose often 114 µM), for inactives: at the top dose activity change, negative = inhibition, hits mostly inhibitors | hit rate 1% among 390,000 | AID 588453; also: potency is read from the fitted curve at half-maximal effect; nearly all actives have a fitted effect of over 65% in size
# Target sequence (O89049 whole entry, looked up): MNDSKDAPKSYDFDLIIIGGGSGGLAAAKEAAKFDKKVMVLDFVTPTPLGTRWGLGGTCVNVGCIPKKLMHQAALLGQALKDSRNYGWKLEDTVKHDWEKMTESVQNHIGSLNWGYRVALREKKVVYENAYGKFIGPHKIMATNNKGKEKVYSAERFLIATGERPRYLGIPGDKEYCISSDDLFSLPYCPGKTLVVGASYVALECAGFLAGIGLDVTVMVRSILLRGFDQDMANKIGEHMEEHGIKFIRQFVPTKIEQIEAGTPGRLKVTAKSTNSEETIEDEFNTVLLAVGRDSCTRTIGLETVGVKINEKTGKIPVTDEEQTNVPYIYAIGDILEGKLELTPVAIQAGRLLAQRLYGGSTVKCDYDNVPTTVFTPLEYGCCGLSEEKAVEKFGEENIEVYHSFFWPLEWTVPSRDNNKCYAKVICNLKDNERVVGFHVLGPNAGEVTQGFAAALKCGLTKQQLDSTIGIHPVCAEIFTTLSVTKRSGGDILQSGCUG
#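 Rat TrxR1 (90 nM in the dispensed reagent) was pre-reduced with 400 uM NADPH for 5 min at room temperature, then incubated with compound for 15 min. After 400 uM selenite was added, NADPH fluorescence (Ex 340/Em 450 nm) was followed for 8 min.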
# TrxR1 substrate = substrates of rat thioredoxin reductase 1; purified TrxR1 substrate turnover, NADPH consumption readout; Potency, µM (highest dose often 114 µM), for inactives: at the top dose activity change, negative = substrate turnover; AID 588456; hit rate 0.01% among 390,000; also: potency is read from the fitted curve at half-maximal effect; nearly all actives have a fitted effect of over 50% in size
#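 Rat TrxR1, dispensed at 90 nM, was prereduced with 400 uM NADPH (final) for 5 min at ~22 deg C, then incubated with compound 15 min before 400 uM selenite. A first-read NADPH fluorescence drop versus no-compound background flagged substrates.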
# GLS inh = blocks human kidney-isoform glutaminase activity; GLS enzymatic activity, qHTS titration; Potency, µM (series often up to 45.5 µM), for inactives: at the top dose activity change, negative = inhibition, actives largely listed as inhibitors; AID 624170; O94925; hit rate 0.21% among 410,000; also: potency is read from the fitted curve at half-maximal effect
#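 hKGA; 45 mM KH2PO4 pH 8.2 + 0.02% Tween-20; cpd via pin tool; 1 mM Gln soln; GluOx/HRP/Amplex Red; RT 30 min; fluor. t0 & final.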
# mIDH1 inhibitor = inhibitors of human mutant IDH1 R132H; Potency, µM (doses to about 76.6 µM), for the others: at the top dose activity change, negative = inhibition, hits mostly inhibitors; hit rate 0.093% among 390,000; IDH1-R132H enzyme, NADPH consumption, diaphorase/resazurin fluorescence; O75874; also: potency is read from the fitted curve at half-maximal effect; nearly all actives have a fitted effect of over 65% in size
#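 IDH1-R132H (0.5 ug/mL) preincubated 30 min with compound, then NADPH (0.016 mM) and alpha-KG (2 mM) added; 80 min at RT, pH 7.5. Remaining NADPH coupled via diaphorase/resazurin to fluorescence (540/590 nm); concentration-response curves normalized to no-enzyme control.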
# * marks the source's active call; other numbers are inactive results; i = inactive; ? = inconclusive; nt = not tested or not shown; [ ] = another dose, or the depositor's remark. Unless noted, calls follow the shape of the dose curve; as a rule, active = well fitted curve in the direction sought with a large enough effect; inconclusive = small, poorly fitted or top-dose-only effect, or another doubt; inactive = no such curve, though single readings can be large; an effect the other way counts as inactive or inconclusive. Unless noted, % is scaled to controls: 0 for no effect and ±100 for the full control effect.
SMILES,PKM2 act,LDHA inh,rTrxR1 inhibitor,TrxR1 substrate,GLS inh,mIDH1 inhibitor
Cc1ccccc1CS(=O)(=O)c1ccc(C(=O)N2CCOCC2)cc1[N+](=O)[O-],nt,-3,3%,5%,-2%,-1%
Oc1cc(NCCN2CCOCC2)cc2cccnc12,nt,1,11µM*,0%,10%,nt
Cc1ccc(C(C[N+](=O)[O-])n2nc(C)cc2C)cc1 (stereo not given),-16%,-1,5.6µM*,-4%,0%,7%
CCOc1ccccc1C(=O)Oc1ccc(-c2ccc(C#N)cc2)cc1,nt,0,nt,nt,nt,nt
CCC(N)CC12CC3CC(CC(C3)C1)C2 (stereo not given),nt,0,nt,nt,nt,nt
N#CC1(NC(=O)CN2C(=O)c3ccccc3C2=O)CCCCC1,nt,-6,24%,6%,2%,-3%
CC1(CC(=O)N/N=C/c2cc(Br)c(O)cc2O)OCCO1,-1%,13,9%,-13%,10µM*,2%
CC(C)(CO)NCc1cc(=O)oc2cc3c(cc12)CCC3,nt,9,nt,nt,nt,nt
O=C(CCNc1ccc(Br)cc1)c1cccc([N+](=O)[O-])c1,0%,0,16µM*,-5%,-19%,5%
Cc1ccc(Cl)cc1NC(=O)Nc1cn(CC(C)C)c(=O)c2ccccc12,nt,-40*,32%,11%,-5%,41%
COc1ccc(S(=O)(=O)c2c(N)n(Cc3ccco3)c3nc4ccccc4nc23)cc1,28µM*,7,?,25%[57.1 µM],-11%,7%
COc1ccc(C2(CNC(=O)/C=C/c3ccco3)CCCC2)cc1OC,9%,2,3.5µM*,5%,-11%,10%
CCOC(=O)c1ccc(-n2c(CCC(=O)O)ccc2-c2ccccc2)cc1O,nt,2,50µM*,2%,-8%,?
O=C/C=C/c1c(-c2ccccc2)cc2oc3ccccc3cc1-2,nt,-7,45µM*,-5%,4%,0%
O=C(Nc1ccc(OC(F)(F)F)cc1)C(=O)c1c[nH]c2ccccc12,nt,0,nt,nt,nt,nt
CCc1ccc(-c2nc(CS(=O)CC(=O)NCc3ccccc3)c(C)o2)cc1 (stereo not given),nt,1,32µM*,2%,-6%,-4%
CC(C)(C)C1C/C(=C/c2ccccn2)C(=O)/C(=C/c2ccccn2)C1 (stereo not given),13%,1,35µM*,0%,-18%,-4%
O=C(C=Cc1ccccc1)c1cccs1,nt,-6,71µM*,-10%,7%,5%
CN1CCN(C(c2ccccn2)c2cc(Cl)c3cccnc3c2O)CC1 (stereo not given),16%,8,?,-7%,25%,-16%
CCN(CC)c1ccc(N=C2C=CC(=O)C=C2NC(C)=O)cc1,nt,26,-58%,11%[57.1 µM],11µM*,0%
COc1ccc(N(C(=O)c2ccco2)C(C(=O)NC2CCCC2)c2cc(OC)c(OC)c(OC)c2)cc1 (stereo not given),nt,-4,22%,3%,0%,10%
O=c1c(Cl)c(Cl)cnn1-c1ccccc1,-4%,0,14µM*,5%,-1%,8%
O=C(O)CCNc1cc(N2CCN(C(=O)c3ccco3)CC2)c2noc3c2c1C(=O)c1ccccc1-3,-15%,35,35µM*,-8%,5%,11%
COc1ccc(CCNC(=O)CSc2ccc3ccccc3c2)cc1OC,0%,2,-6%,-4%,-5%,12%
c1coc(-c2nc3c([nH]2)CCc2nonc2-3)c1,3%,-6,22µM*,12%,7%,8%
SMILES,PKM2 act,LDHA inh,rTrxR1 inhibitor,TrxR1 substrate,GLS inh,mIDH1 inhibitor
Cc1ccc(-c2cc(C(=O)O)c3ccccc3n2)s1,nt,-1,79µM*,827%,3%,-10%
CCCc1cc(C(=O)NC(C)c2ccccn2)sc1C (stereo not given),nt,1,nt,nt,nt,nt
Cn1c(=O)c2c(nc(N3CCC(Cc4ccccc4)CC3)n2CC(=O)O)n(C)c1=O,nt,10,nt,nt,nt,nt
COCCn1c(N)c(C(=O)NS(=O)(=O)c2ccc(C)cc2)c(=O)[nH]c1=O,25µM*,-5,-54%,9%,17%,-10%
Cn1nccc1C(=O)Nc1sc2c(c1C#N)CCCCC2,nt,1,nt,nt,nt,nt
CCN(CC)C(=O)CN(C1CCCCC1)S(=O)(=O)c1ccc(Br)cc1,nt,-37*,nt,nt,nt,nt
COCCn1c(C)cc(C(=O)C(=O)Nc2nnc(CSCc3cccc(C)c3)s2)c1C,nt,4,nt,nt,nt,nt
CS(=O)(=O)c1ccc(C(=O)OCC(=O)NC(=O)C2COc3ccccc3O2)cc1[N+](=O)[O-] (stereo not given),nt,1,8.9µM*,-1%,-4%,1%
Nc1nnc(SC2CC(=O)N(c3ccccc3)C2=O)s1 (stereo not given),2%,-4,28µM*,-6%,6%,4%
CCOC(=O)c1cc(CC)sc1NC(=O)CN1CCN(C(=O)c2ccco2)CC1,5%,3,35µM*,-6%,-12%,6%
O=C(CSc1ccc(Cl)cc1)c1cc2ccccc2oc1=O,nt,-2,nt,nt,nt,nt
O=C(O)c1cccc(Cn2c(Cl)c(/C=N/NC(=O)c3ccccc3)sc2=O)c1,2%,0,-40%,-13%,5%,1%
Cc1ccccc1NS(=O)(=O)c1cc2c(cc1C)NC(=O)CO2,5.6µM*,0,20%[57.1 µM],1%[57.1 µM],1%,-3%
O=c1c2c3c(sc2ncn1-c1ccc(Br)cc1)CCCC3,nt,1,nt,nt,nt,nt
CCOC(=O)c1ccc2ncc(C(=O)OCC)c(Nc3cccc(C(C)=O)c3)c2c1,nt,9,nt,nt,nt,nt
O=C(O)c1ccccc1-c1ccc(/C=c2\sc3nc4cc(Br)cnc4n3c2=O)o1,-2%,5,?,6%[57.1 µM],13µM*,9%
CCC(C(=O)Nc1ccc(C(C)C)cc1)n1cnc2ccccc2c1=O (stereo not given),nt,12,nt,nt,nt,nt
CCOc1ccc(NC(=O)CSc2nc(N)c(-c3ccccc3)c(=O)[nH]2)cc1,-16%,-6,17%[57.1 µM],8%,7%,-2%
CC(C)Oc1ccc2ccccc2c1/C=C(\C#N)c1nc2ccccc2[nH]1,nt,-30*,nt,nt,nt,nt
Cc1cccc(CN2CCN(Cc3ccco3)CC2)c1,1%,-32*,-7%,1%,-2%,3%
CCOc1ccc(NC(=O)c2nc(SCc3ccccc3F)ncc2Cl)cc1,nt,-1,18%,2%,nt,nt
